This is a sample that favours compounds with a hit; in the whole collection about 3.4% have one here.
PAFAH2 FP inh: inhibitors of human PAFAH2. 340,000 tested, 0.99% active. Q99487. recombinant PAFAH2, FP-rhodamine activity probe, fluorescence polarization. inhibition, % at 3.39 µM;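 active = inhibition above the mean over all tested compounds plus 3 SD, cut at about 30% in these data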;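 note: inhibitors block probe labeling of enzyme so polarization drops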
PP5 primary: inhibitors of human protein phosphatase 5 (PP5). P53041. purified PP5c, OMFP substrate fluorescence. inhibition, % at 6.7 µM. 320,000 tested, 0.18% active. AID 1987;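 active = inhibition above the campaign's mean inhibition across all tested compounds plus 3 SD, cut at about 9.5% in these data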
pPAFAH FP inh: pPAFAH (human) enzyme inhibition. AID 463082. 330,000 tested, 1.5% active. inhibition, % at 3.39 µM. recombinant pPAFAH, FP-rhodamine probe fluorescence polarization;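 active = inhibition above the mean inhibition across the screen plus 3 SD, cut at about 25% in these data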;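 note: inhibitors block binding of the rhodamine activity-based probe so polarization drops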
PAFAH1B2 inh: PAFAH1B2 (human) inhibition | P68402 | recombinant PAFAH1B2, FP-rhodamine activity probe, fluorescence polarization | inhibition, % at 3.39 µM | 340,000 tested, 1.2% active | AID 492953;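 active = inhibition above the mean of all tested compounds plus 3 SD, cut at about 24% in these data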
Target sequence (P68402 whole entry, looked up): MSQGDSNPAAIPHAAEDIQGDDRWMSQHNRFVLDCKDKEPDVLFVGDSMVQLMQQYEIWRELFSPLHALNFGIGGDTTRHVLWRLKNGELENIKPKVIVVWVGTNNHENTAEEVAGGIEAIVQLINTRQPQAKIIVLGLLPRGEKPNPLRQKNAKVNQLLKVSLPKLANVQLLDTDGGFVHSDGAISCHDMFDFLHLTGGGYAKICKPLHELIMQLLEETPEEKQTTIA
PAFAH1B3 inh: blocks human PAF acetylhydrolase 1B catalytic subunit 3. recombinant PAFAH1B3, FP-rhodamine probe, fluorescence polarization. inhibition, % at 3.39 µM. 340,000 tested, 0.28% active. AID 492972;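 active = inhibition above the screen-wide average of all tested compounds plus 3 SD, cut at about 25% in these data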
Target sequence (Q15102 whole entry, looked up): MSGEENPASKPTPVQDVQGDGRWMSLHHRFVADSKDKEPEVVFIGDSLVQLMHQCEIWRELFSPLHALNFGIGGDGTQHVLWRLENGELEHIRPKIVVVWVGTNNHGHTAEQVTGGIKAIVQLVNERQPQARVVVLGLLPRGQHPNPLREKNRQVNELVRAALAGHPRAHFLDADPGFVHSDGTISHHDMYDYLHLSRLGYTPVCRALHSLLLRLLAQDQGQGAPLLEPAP
PP1 inh: PP1-alpha (human) inhibition in PP5 counter-screen; purified PP1alpha, OMFP fluorescence; P62136; AID 2235; 320,000 tested, 0.9% active; inhibition, % at 6.7 µM;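 active = inhibition above the mean inhibition of all tested compounds plus 3 SD, computed separately for each screening campaign, cut at about 15% in these data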
Hits are given with their value.

CN(CC(=O)Nc1ccc(F)cc1)CC(=O)N1CCCC1 was read as PAFAH2 FP inh inactive, PP5 primary inactive, pPAFAH FP inh inactive, PAFAH1B2 inh inactive, PAFAH1B3 inh inactive and PP1 inh inactive.
COc1ccc(-c2nn[nH]n2)cc1OC was read as PAFAH2 FP inh inactive, PP5 primary inactive, pPAFAH FP inh inactive, PAFAH1B2 inh inactive, PAFAH1B3 inh inactive and PP1 inh inactive.
For C=CCn1c(CC(=O)Nc2ccc(C)cc2C)nnc1SCC(=O)N1CCOCC1 the results were PAFAH2 FP inh inactive, PP5 primary inactive, pPAFAH FP inh inactive, PAFAH1B2 inh inactive, PAFAH1B3 inh inactive and PP1 inh inactive.
For Cc1cc(=O)oc2c3c(cc(OCC(=O)NC(Cc4ccc(Cl)cc4)C(=O)O)c12)OC(C)(C)CC3 (configuration not stated) the results were PAFAH2 FP inh 33.2, PP5 primary inactive, pPAFAH FP inh 27.0, PAFAH1B2 inh 57.9, PAFAH1B3 inh inactive and PP1 inh inactive.
Screening O=C(Cc1ccc(Br)cc1)NCCc1ccc(F)cc1 returned PAFAH2 FP inh inactive, PP5 primary inactive, pPAFAH FP inh inactive, PAFAH1B2 inh 26, PAFAH1B3 inh inactive and PP1 inh inactive.
Cc1ccc(C)n1-c1cccc(C(=O)O)c1 was read as PP5 primary inactive, pPAFAH FP inh 63 and PP1 inh inactive.
For Cc1cc(=O)oc2c3c(cc(OCC(=O)N[C@@H](C)C(=O)O)c12)OC(C)(C)CC3 the results were PAFAH2 FP inh inactive, PAFAH1B2 inh inactive and PAFAH1B3 inh inactive.
`Cc1ccc(N2C(=O)CC(NNC(=O)Cc3ccc(F)cc3)C2=O)cc1Cl` (configuration not stated) gave PAFAH2 FP inh inactive, PP5 primary inactive, pPAFAH FP inh inactive, PAFAH1B2 inh inactive, PAFAH1B3 inh inactive and PP1 inh inactive.
CCCC(=O)N(c1ccc2oc(=O)sc2c1)S(=O)(=O)c1cccs1 was read as PAFAH2 FP inh 35, PP5 primary inactive, pPAFAH FP inh inactive, PAFAH1B2 inh inactive, PAFAH1B3 inh inactive and PP1 inh inactive.
For O=C(NNS(=O)(=O)c1ccc(Br)cc1)c1ccccc1-n1cccc1 the results were PAFAH2 FP inh inactive, PP5 primary inactive, pPAFAH FP inh inactive, PAFAH1B2 inh 29, PAFAH1B3 inh inactive and PP1 inh inactive.
Screening Oc1cc(NCc2ccc(F)cc2)cc2cccnc12 returned PAFAH2 FP inh inactive, pPAFAH FP inh inactive, PAFAH1B2 inh inactive and PAFAH1B3 inh inactive.
CC(C)C(=O)Nc1csc(C(F)(F)F)c1-c1ccccc1 was read as PAFAH2 FP inh inactive, PP5 primary inactive, pPAFAH FP inh inactive, PAFAH1B2 inh 27, PAFAH1B3 inh inactive and PP1 inh inactive.
CC(C)CCC(=O)N1CCOC1=O was read as PAFAH2 FP inh inactive, PP5 primary inactive, pPAFAH FP inh inactive, PAFAH1B2 inh inactive, PAFAH1B3 inh inactive and PP1 inh inactive.
Screening O=C(O)C1C2C=CC3(CN(C/C=C/c4ccccc4)C(=O)C13)O2 (configuration not stated) returned PAFAH2 FP inh inactive, PP5 primary inactive, pPAFAH FP inh 31, PAFAH1B2 inh inactive, PAFAH1B3 inh inactive and PP1 inh inactive.
Screening COc1ccc(Nc2ncnc3c2cnn3-c2ccccc2)cc1OC returned PAFAH2 FP inh inactive, PP5 primary inactive, pPAFAH FP inh inactive, PAFAH1B2 inh inactive, PAFAH1B3 inh inactive and PP1 inh inactive.
For CC1C=CCC2C(=O)N(c3ccccc3OC(=O)c3cccs3)C(=O)C12 (configuration not stated) the results were PAFAH2 FP inh inactive, PP5 primary inactive, pPAFAH FP inh inactive, PAFAH1B2 inh inactive, PAFAH1B3 inh inactive and PP1 inh inactive.
`CC1CCC2(CC1)SCC(=O)N2c1ccccc1` (configuration not stated) gave PAFAH2 FP inh inactive, PP5 primary inactive, pPAFAH FP inh inactive, PAFAH1B2 inh 27, PAFAH1B3 inh inactive and PP1 inh inactive.
For O=C(CCCn1nnnc1CN1CCOCC1)N1CCN(c2ccccc2F)CC1 the results were PAFAH2 FP inh inactive, PP5 primary inactive, pPAFAH FP inh inactive, PAFAH1B2 inh inactive, PAFAH1B3 inh inactive and PP1 inh 15.
O=C(c1ccco1)N1CCN(c2ccc(F)cc2)CC1 was read as PAFAH2 FP inh inactive, PP5 primary inactive, pPAFAH FP inh inactive, PAFAH1B2 inh inactive, PAFAH1B3 inh inactive and PP1 inh inactive.
`O=c1[nH]c(/C=C\c2cccc(Cl)c2)nc(O)c1[N+](=O)[O-]` gave PAFAH2 FP inh inactive, PP5 primary inactive, pPAFAH FP inh inactive, PAFAH1B2 inh 33, PAFAH1B3 inh inactive and PP1 inh inactive.

Assay outcomes deposited in PubChem by The Scripps Research Institute Molecular Screening Center.
